Experimental data reported in PubChem BioAssay AID1159580 (chemical genetic matrix, 2015).
Among all 5,500 compounds or so, about 2,000 (36%) were called active. Roughly 18% stayed inconclusive and do not appear here. The list shows a part of the results. A number with no mark means an inactive call. Cut-off read from the data, not from the text of the source: active = normalized growth mostly below about 0.91 (no sharp cut-off); inconclusive = no clear call, values can overlap the other calls; inactive = mostly above about 0.92.

Experiment: chemical genetic growth profiling, strain panel (AID 1159580);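 note: tested at 20 µM; growth read once vehicle control cultures reached saturation at 30 °C; 1 = growth at the plate median or of vehicle wells; lower values mean less growth of the strain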
Details: growth OD

Structure (SMILES): CC1CC2C3CC(F)C4=CC(=O)C=CC4(C)C3(F)C(O)CC2(C)C1C(=O)COC(=O)C(C)(C)C (stereo not given)
- normalized growth (S. cerevisiae deletion strains, locus YBR021W, strain FUR4, active compounds read low): 0.903
- normalized growth (S. cerevisiae deletion strains, locus YBR229C, strain ROT2, active compounds read low): 0.997
- normalized growth (S. cerevisiae deletion strains, locus YCL029C, strain bik1, active compounds read low): 1.05
- normalized growth (S. cerevisiae deletion strains, locus YDL035C, strain GPR1, active compounds read low): 0.871
- normalized growth (S. cerevisiae deletion strains, locus YDL074C, strain BRE1, active compounds read low): 0.879
- normalized growth (S. cerevisiae deletion strains, locus YDL101C, strain DUN1, active compounds read low): 1.01
- normalized growth (S. cerevisiae deletion strains, locus YDL134C, strain PPH21, active compounds read low): 0.873 (active)
- normalized growth (S. cerevisiae deletion strains, locus YDL185W, strain tfp1, active compounds read low): 1.01
- normalized growth (S. cerevisiae deletion strains, locus YDL192W, strain arf1, active compounds read low): 0.997
- normalized growth (S. cerevisiae deletion strains, locus YDR101C, strain arx1, active compounds read low): 1.02
- normalized growth (S. cerevisiae deletion strains, locus YDR150W, strain NUM1, active compounds read low): 0.977
- normalized growth (S. cerevisiae deletion strains, locus YDR162C, strain NBP2, active compounds read low): 0.867
- normalized growth (S. cerevisiae deletion strains, locus YDR318W, strain mcm21, active compounds read low): 1.01
- normalized growth (S. cerevisiae deletion strains, locus YDR388W, active compounds read low): 1.04
- normalized growth (S. cerevisiae deletion strains, locus YDR502C, strain sam2, active compounds read low): 1.02
- normalized growth (S. cerevisiae deletion strains, locus YEL061C, strain CIN8, active compounds read low): 0.973
- normalized growth (S. cerevisiae deletion strains, locus YER110C, active compounds read low): 1.04
- normalized growth (S. cerevisiae deletion strains, locus YER155C, strain BEM2, active compounds read low): 1.04
- normalized growth (S. cerevisiae deletion strains, locus YER167W, strain BCK2, active compounds read low): 0.992
- normalized growth (S. cerevisiae deletion strains, locus YGL078C, strain dbp3, active compounds read low): 1.02
- normalized growth (S. cerevisiae deletion strains, locus YGL086W, strain mad1, active compounds read low): 0.96
- normalized growth (S. cerevisiae deletion strains, locus YGL248W, strain PDE1, active compounds read low): 0.927
- normalized growth (S. cerevisiae deletion strains, locus YGR078C, strain PAC10, active compounds read low): 0.92
- normalized growth (S. cerevisiae deletion strains, locus YGR135W, strain pre9, active compounds read low): 0.957
- normalized growth (S. cerevisiae deletion strains, locus YGR252W, strain gcn5, active compounds read low): 0.849
- normalized growth (S. cerevisiae deletion strains, locus YHR030C, strain SLT2, active compounds read low): 0.989
- normalized growth (S. cerevisiae deletion strains, locus YHR079C, strain IRE1 (second series), active compounds read low): 1.03
- normalized growth (S. cerevisiae deletion strains, locus YHR094C, strain hxt1, active compounds read low): 1.04
- normalized growth (S. cerevisiae deletion strains, locus YHR129C, strain ARP1, active compounds read low): 0.964
- normalized growth (S. cerevisiae deletion strains, locus YHR200W, strain rpn10, active compounds read low): 1.01
- normalized growth (S. cerevisiae deletion strains, locus YIL066C, strain RNR3, active compounds read low): 0.852 (active)
- normalized growth (S. cerevisiae deletion strains, locus YIL073C, strain SPO22, active compounds read low): 0.954
- normalized growth (S. cerevisiae deletion strains, locus YIL125W, strain kgd1, active compounds read low): 1.02
- normalized growth (S. cerevisiae deletion strains, locus YIR030C, strain dcg1, active compounds read low): 1.03
- normalized growth (S. cerevisiae deletion strains, locus YJL095W, strain BCK1, active compounds read low): 0.989
- normalized growth (S. cerevisiae deletion strains, locus YJL134W, strain LCB3, active compounds read low): 1.01
- normalized growth (S. cerevisiae deletion strains, locus YJL168C, strain set2, active compounds read low): 1.01
- normalized growth (S. cerevisiae deletion strains, locus YJL187C, strain SWE1 (second series), active compounds read low): 0.934
- normalized growth (S. cerevisiae deletion strains, locus YJR043C, strain POL32, active compounds read low): 0.892
- normalized growth (S. cerevisiae deletion strains, locus YKL009W, strain mrt4, active compounds read low): 1.03
- normalized growth (S. cerevisiae deletion strains, locus YKL068W, active compounds read low): 1.02
- normalized growth (S. cerevisiae deletion strains, locus YKL085W, strain MDH1 (second series), active compounds read low): 1.01
- normalized growth (S. cerevisiae deletion strains, locus YKL085W, strain MDH1, active compounds read low): 1.01
- normalized growth (S. cerevisiae deletion strains, locus YKR001C, strain vps1, active compounds read low): 0.987
- normalized growth (S. cerevisiae deletion strains, locus YLR039C, strain RIC1, active compounds read low): 0.804
- normalized growth (S. cerevisiae deletion strains, locus YLR058C, strain SHM2, active compounds read low): 0.981
- normalized growth (S. cerevisiae deletion strains, locus YLR102C, strain apc9, active compounds read low): 1.03
- normalized growth (S. cerevisiae deletion strains, locus YLR262C, strain YPT6, active compounds read low): 0.872
- normalized growth (S. cerevisiae deletion strains, locus YLR268W, strain sec22, active compounds read low): 0.985
- normalized growth (S. cerevisiae deletion strains, locus YLR330W, strain CHS5, active compounds read low): 0.967
- normalized growth (S. cerevisiae deletion strains, locus YLR342W, strain FKS1 (second series), active compounds read low): 0.758 (active)
- normalized growth (S. cerevisiae deletion strains, locus YLR371W, strain rom2, active compounds read low): 1.03
- normalized growth (S. cerevisiae deletion strains, locus YLR418C, strain cdc73, active compounds read low): 0.953
- normalized growth (S. cerevisiae deletion strains, locus YML016C, strain PPZ1, active compounds read low): 0.951
- normalized growth (S. cerevisiae deletion strains, locus YML032C, strain rad52, active compounds read low): 1.03
- normalized growth (S. cerevisiae deletion strains, locus YML124C, strain tub3, active compounds read low): 1.02
- normalized growth (S. cerevisiae deletion strains, locus YMR078C, strain ctf18, active compounds read low): 1.04
- normalized growth (S. cerevisiae deletion strains, locus YMR223W, strain ubp8, active compounds read low): 0.965
- normalized growth (S. cerevisiae deletion strains, locus YMR307W, strain GAS1, active compounds read low): 0.922
- normalized growth (S. cerevisiae deletion strains, locus YNL067W, strain RPL9B, active compounds read low): 0.989
- normalized growth (S. cerevisiae deletion strains, locus YNL128W, strain TEP1, active compounds read low): 0.908
- normalized growth (S. cerevisiae deletion strains, locus YNL233W, strain BNI4, active compounds read low): 0.919
- normalized growth (S. cerevisiae deletion strains, locus YNL250W, strain rad50, active compounds read low): 1.01
- normalized growth (S. cerevisiae deletion strains, locus YNL271C, strain bni1, active compounds read low): 1.02
- normalized growth (S. cerevisiae deletion strains, locus YNL298W, strain CLA4, active compounds read low): 1.01
- normalized growth (S. cerevisiae deletion strains, locus YNL307C, strain MCK1, active compounds read low): 1.03
- normalized growth (S. cerevisiae deletion strains, locus YNL322C, strain KRE1, active compounds read low): 0.984
- normalized growth (S. cerevisiae deletion strains, locus YNR052C, strain pop2, active compounds read low): 1.01
- normalized growth (S. cerevisiae deletion strains, locus YOL006C, strain TOP1, active compounds read low): 0.509 (active)
- normalized growth (S. cerevisiae deletion strains, locus YOL012C, strain htz1): 1.01
- normalized growth (S. cerevisiae deletion strains, locus YOL147C, strain pex11, active compounds read low): 1.03
- normalized growth (S. cerevisiae deletion strains, locus YOR061W, strain CKA2, active compounds read low): 0.878 (active)
- normalized growth (S. cerevisiae deletion strains, locus YOR069W, strain VPS5, active compounds read low): 0.991
- normalized growth (S. cerevisiae deletion strains, locus YOR136W, strain idh2, active compounds read low): 1.02
- normalized growth (S. cerevisiae deletion strains, locus YOR144C, strain elg1, active compounds read low): 1.03
- normalized growth (S. cerevisiae deletion strains, locus YOR184W, strain ser1, active compounds read low): 0.974
- normalized growth (S. cerevisiae deletion strains, locus YOR316C, strain cot1, active compounds read low): 1.03
- normalized growth (S. cerevisiae deletion strains, locus YPL055C, strain LGE1, active compounds read low): 0.843
- normalized growth (S. cerevisiae deletion strains, locus YPL241C, strain CIN2, active compounds read low): 0.992
- normalized growth (S. cerevisiae deletion strains, locus YPR119W, strain clb2, active compounds read low): 1.03
- normalized growth (S. cerevisiae deletion strains, locus YPR141C, strain kar3, active compounds read low): 1.02
- normalized growth (S. cerevisiae deletion strains, locus YPR163C, strain tif3, active compounds read low): 1.03
- normalized growth (S. cerevisiae deletion strains, locus YPR167C, strain met16, active compounds read low): 1.01
- normalized growth (S. cerevisiae deletion strains, strain wtn01, active compounds read low): 0.983
- normalized growth (S. cerevisiae strains, strain wild type, active compounds read low): 0.876 (active)
